# Bioassay records deposited in PubChem BioAssay by National Center for Advancing Translational Sciences (NCATS).
# TRb SRC2 PPI – qHTS for Inhibitors of the Interaction of Thyroid Hormone Receptor and Steroid Receptor Coregulator 2. TRbeta-SRC2 peptide binding, fluorescence polarization; receptor liganded with 1 µM T3. hit rate 0.065% among 280,000. Potency, µM (top dose mostly 106 µM), most hits filed as inhibitors. AID 1469, 2008. Thyroid hormone receptor beta (Homo sapiens), P10828; note: nearly all actives have a fitted effect of over 50% in size
#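 Assay buffer: 20 mM Tris-HCl, 100 mM NaCl, 10% glycerol, 1 mM EDTA, 0.01% NP-40, 1 mM DTT, 1 uM T3, 5% DMSO; TRb LBD 0.6 uM, Texas Red SRC2 20 nM; FP after 5 hr.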
# RGS12 GoLoco inh – qHTS Assay for Inhibitors of RGS12 GoLoco Motif Activity (Red Fluorophore). Guanine nucleotide-binding protein G(i) subunit alpha-1 (Homo sapiens), P63096. Gai1:RGS12 GoLoco peptide FP, rhodamine, 10 min. Potency, µM (doses to about 61.6 µM), most hits filed as inhibitors. hit rate 0.44% among 230,000. AID 880, 2007; active = well fitted inhibition curve with a large enough effect, not every such curve was filed as active; inactive = no such curve, though single readings can be large or run the other way; note: nearly all actives have a fitted effect of over 30% in size
# ERG-DNA inh – qHTS for Small Molecule Inhibitors of the ERG Ets/DNA interaction | Potency, µM (doses to about 76.9 µM), hits mostly inhibitors | Transcriptional regulator ERG (Homo sapiens), P11308 | fluorescence polarization, His-ERG Ets domain / labelled DNA | hit rate 0.028% among 370,000; active = well fitted inhibition curve with a large enough effect in the polarisation, with a control signal flat; inconclusive = small, poorly fitted or top-dose-only effect, or effect the other way, or a change in a side signal; inactive = no such curve, though single readings can be large or run the other way; the % refers to the polarisation;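 note: polarization taken with two DNA probes labelled with fluorescein and Texas red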
#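 His-tagged ERG Ets domain (1 uM in the protein solution; 300mM KCl, 50mM Tris-HCl, 1mM EDTA, 1mM DTT, pH 7.5) received compound, then a probe mix of 5 nM fluorescein-DNA and 100nM Texas-615-DNA. Fluorescence polarization was read for both dyes.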
# TR SRC2 fluor cs – Total Fluorescence Counterscreen for Inhibitors of the Interaction of Thyroid Hormone Receptor and Steroid Receptor Coregulator 2. TRb/SRC2 Texas Red total fluorescence interference. Potency, µM (highest dose often 106 µM). hit rate 0.29% among 280,000; active = well fitted curve in either direction with a large enough effect; inconclusive = small, poorly fitted or top-dose-only effect
#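 Flags fluorescent or light-absorbing compounds by total fluorescence, S + 2P, at 555 nm excitation and 632 nm emission. Mixture: 20 nM Texas Red SRC2 peptide, 0.6 uM human TRb LBD, 1 uM T3, 5% DMSO; compound exposure 5 h at ambient temperature.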
# CBFb-RUNX1 inh – qHTS Assay for Compounds Blocking the Interaction Between CBF-beta and RUNX1 for the Treatment of Acute Myeloid Leukemia. Runt-related transcription factor 1 (Homo sapiens) + Core-binding factor subunit beta …. AlphaScreen CBFb-His/RUNX1-biotin binding, biochemical. Potency, µM (doses to about 59.8 µM), actives largely listed as inhibitors. 230,000 tested, under 10 active. AID 1477, 2009
# Target sequence (Q01196 whole entry, looked up): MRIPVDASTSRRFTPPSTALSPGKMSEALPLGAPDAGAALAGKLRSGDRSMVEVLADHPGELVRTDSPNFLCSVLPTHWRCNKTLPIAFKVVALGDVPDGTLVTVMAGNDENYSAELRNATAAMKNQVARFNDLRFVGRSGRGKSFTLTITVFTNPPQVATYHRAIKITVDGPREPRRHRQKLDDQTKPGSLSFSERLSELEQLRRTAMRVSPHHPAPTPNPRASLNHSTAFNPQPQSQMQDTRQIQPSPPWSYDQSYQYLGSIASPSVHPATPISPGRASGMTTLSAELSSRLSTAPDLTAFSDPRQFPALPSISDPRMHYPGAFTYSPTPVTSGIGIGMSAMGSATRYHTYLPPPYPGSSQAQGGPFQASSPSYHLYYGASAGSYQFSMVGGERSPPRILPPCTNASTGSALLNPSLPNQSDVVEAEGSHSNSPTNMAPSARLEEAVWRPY
# Target sequence (Q13951 whole entry, looked up): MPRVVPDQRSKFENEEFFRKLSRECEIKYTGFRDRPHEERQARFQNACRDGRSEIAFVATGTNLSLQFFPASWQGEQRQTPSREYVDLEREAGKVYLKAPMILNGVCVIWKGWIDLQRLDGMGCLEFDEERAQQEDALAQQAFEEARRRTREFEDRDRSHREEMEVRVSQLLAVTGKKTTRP
#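 Proteins preincubated together for 20 min at RT before compound addition; 15 min later, nickel and streptavidin beads were added and left 90 min prior to AlphaScreen measurement.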
# A number is an active result; 0 = inactive; ? = inconclusive; - = no result shown; ! = repeats disagree; [ ] = another dose, or the depositor's remark. The sample as a whole holds a higher share of hits than the screen did. Unless noted, calls come from the whole dose curve; as a rule, active = well fitted curve in the direction sought with a large enough effect; inconclusive = small, poorly fitted or top-dose-only effect, or another doubt; inactive = no such curve, though single readings can be large; an effect the other way counts as inactive or inconclusive.
SMILES,TRb SRC2 PPI,RGS12 GoLoco inh,ERG-DNA inh,TR SRC2 fluor cs,CBFb-RUNX1 inh
CC(C)[C@H]1C(=O)N2CCC[C@H]2[C@]2(O)O[C@](NC(=O)[C@@H]3C=C4c5cccc6[nH]cc(c56)C[C@H]4N(C)C3)(C(C)C)C(=O)N12,0,11.2µM,0,0,?
CC(C)[N+](C)(CCC(C(N)=O)(c1ccccc1)c1ccccc1)C(C)C,0,5.01µM!,0,0,0
COCc1cnc(C2=NC(C)(C(C)C)C(=O)N2)c(C(=O)O)c1 (stereo not drawn),0,-,-,0,-
CC1=NN(c2ccccc2)C(=O)C1=C(C)C,0,0,0,0,0
O=C(O)[C@@H]1[C@H](C(=O)O)[C@@]2(Cl)C(Cl)=C(Cl)[C@]1(Cl)C2(Cl)Cl,0,-,-,0,-
CC[C@H]1CCCC(O[C@H]2CC[C@H](N(C)C)[C@@H](C)O2)[C@@H](C)C(=O)C2=C[C@@H]3[C@@H](C=C[C@@H]4C[C@@H](O[C@@H]5O[C@@H](C)[C@H](OC)[C@@H](OC)[C@H]5OC)C[C@@H]34)[C@@H]2CC(=O)O1 (stereo partly drawn),0,-,-,0,-
CN(C)C1C(=O)C(C(N)=O)=C(O)[C@@]2(O)C(=O)C3=C(O)c4c(O)cccc4[C@](C)(O)C3C(O)C12 (stereo partly drawn),0,0,-,0,-
NC1=NC([S][Hg][c]2ccc(N)cc2)c2ncn([C@@H]3O[C@H](CO)[C@@H](O)[C@@H]3O)c2N1 (stereo partly drawn),-,0.501µM,-,-,-
O=C(OC1CCN(CCCl)CC1)C(c1ccccc1)c1ccccc1,35.5µM,0,0,0,0
O=C(O)CCCCC1SCC2NC(=O)NC21 (stereo not drawn),0,0,0,0,1.78µM
CC(C)C1C(=O)N2CCCC2[C@]2(O)O[C@@](NC(=O)[C@@H]3C=C4c5cccc6[nH]cc(c56)C[C@H]4N(C)C3)(C(C)C)C(=O)N12 (stereo partly drawn),0,0,-,0,?
O=C(O)c1ccccc1SCC(=O)N1c2ccccc2Sc2ccccc21,0,0,0,0.0891µM[quencher],0
CON=C(C(=O)OC)c1ccccc1CO/N=C(\C)c1cccc(C(F)(F)F)c1,0,-,-,0,-
CCCCC(CC)CO[N+](=O)[O-] (stereo not drawn),0,-,-,0,-
COc1ccc(N=C2SCCCN2C)cc1,0,7.94µM,0,0,0
COC1C(C)OC(OC2CC(C)(O)Cc3cc4c(c(O)c32)C(=O)c2c(O)cc3c(c2C4=O)OC2OC3(C)C(O)C(N(C)C)C2O)C(OC)C1(C)OC (stereo not drawn),-,-,7.08µM,-,-
COC(=O)NS(=O)(=O)c1ccc(N)cc1,0,-,-,0,-
C[CH2][Hg][S]c1ccccc1C(=O)O,0,28.2µM,0,0,0
C=CC(=O)OCCCCCC(C)C,0,-,-,0,-
Clc1cccc(N2CCNCC2)c1,8.91µM!,0,0,28.2µM![fluorescent],0
CC(C)COP(=O)(OCC(C)C)OCC(C)C,0,-,-,0,-
CC(=O)NC1N=C(C)N(c2ccccc2)C1=O (stereo not drawn),31.6µM,0,0,0,0
COc1c(O)c2c(=O)cc(OC)c3c4c(OC)cc(=O)c5c(O)c(OC)c(C[C@@H](C)OC(=O)c6ccccc6)c(c(c1C[C@@H](C)OC(=O)Oc1ccc(O)cc1)c23)c54,0,15.8µM,-,?,0
CN(C)C1C(=O)C(C(N)=O)C(=O)C2(O)C(=O)C3C(=O)c4c(O)cccc4C(C)(O)C3C(O)C12 (stereo not drawn),0,0,-,28.2µM[quencher],0
O=C1NCCN1Cc1ccc(Cl)nc1,0,-,-,0,-
CN(N=O)c1ccc(O)c(O)c1,0,4.47µM,-,?,-
CON(C)C(=O)Nc1ccc(Cl)c(Cl)c1,0,-,-,0,-
Nc1cc(N2CCNCC2)ccc1[N+](=O)[O-],0,0,0,0,0
O=C(O)C(F)(F)C(F)(F)C(F)(F)C(F)(F)C(F)(F)F,0,-,-,0,-
COc1ccc(C(=O)O)cc1OC,0,31.6µM,0,0,0
